Measured values: the supplement of paper PMC4022240
± gives the standard deviation.

How the values were obtained:
Assay in all cases: peptide microarray binding signal (635 nm), min-max normalized on array (fraction of array maximum); higher = stronger binding
Conditions in all cases: peptide region: H3 1-13
[1] = target: T1, HaloTag-ATRX ADD domain (163-292)
T1 chain: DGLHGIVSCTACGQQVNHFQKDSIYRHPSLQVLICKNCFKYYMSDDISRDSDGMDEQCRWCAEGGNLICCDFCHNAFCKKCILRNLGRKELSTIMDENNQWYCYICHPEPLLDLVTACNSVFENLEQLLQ
Experimental: (§1)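 Histone 13-mer peptides were synthesized as cellulose conjugates with a C-terminal 20-atom PEG linker and printed in triplicate on nitrocellulose. The sequence given is the unmodified backbone; PTMs (Kme1/2/3, Kac, Sph/Tph, Rme/Rme2a/Rme2s, Rcit) are listed in the label and the 'peptide modifications' condition. Slides were probed at 4 °C for 1 h with biotin-labelled (HQ)5-HaloTag reader fusions (ATRX-ADD, ING2-PHD) then streptavidin-Alexa647, or with rabbit histone antibodies then anti-rabbit Alexa647. The mean 635 nm signal of the triplicate spots was scaled 0-1 between the lowest and highest values on each array.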

[2] = target: HaloTag-ING2 PHD (mouse Ing2 200-280)
Experimental: as §1

[3] = target: anti-H3K4me3 antibody ab8580
Experimental: as §1

[4] = target: anti-H3K9me3 antibody ab8898
Experimental: as §1

[5] = peptide modifications: H3R8me2a H3K9me3, binder concentration: 1:2,000 dilution
[6] = peptide modifications: H3R8me2a H3K9me3, binder concentration: 1:10,000 dilution
[7] = peptide modifications: H3R8me2a, binder concentration: 1:2,000 dilution
[8] = peptide modifications: H3R8me2a, binder concentration: 1:10,000 dilution
[9] = peptide modifications: H3R8me2s H3K9ac, binder concentration: 1:2,000 dilution
[10] = peptide modifications: H3R8me2s H3K9me1, binder concentration: 1:2,000 dilution
[11] = peptide modifications: H3R8me2s H3K9me1, binder concentration: 1:10,000 dilution
[12] = peptide modifications: H3R8me2s H3K9me2, binder concentration: 1:2,000 dilution
[13] = peptide modifications: H3R8me2s H3K9me2, binder concentration: 1:10,000 dilution
[14] = peptide modifications: H3R8me2s H3K9me3, binder concentration: 1:2,000 dilution
[15] = peptide modifications: H3R8me2s H3K9me3, binder concentration: 1:10,000 dilution
[16] = peptide modifications: H3R8me2s, binder concentration: 1:2,000 dilution
[17] = peptide modifications: H3R8me2s, binder concentration: 1:10,000 dilution
[18] = peptide modifications: H3S10ph, binder concentration: 1:2,000 dilution
[19] = peptide modifications: H3S10ph, binder concentration: 1:10,000 dilution
[20] = peptide modifications: H3T3ph H3K4ac, binder concentration: 1:2,000 dilution
[21] = peptide modifications: H3T3ph H3K4ac, binder concentration: 1:10,000 dilution
[22] = peptide modifications: H3T3ph H3K4me1, binder concentration: 1:2,000 dilution
[23] = peptide modifications: H3T3ph H3K4me1, binder concentration: 1:10,000 dilution

Question: ARTKQTARKSTGG [H3 1-13 A R T K Q T A Rme2a Kme3 S T G G] was tested. Which “peptide microarray binding signal” value ([1]; peptide modifications: H3R8me2a H3K9me3, binder concentration: 50 nM) did it give?
Answer: 0.955 ± 0.067

Question: And the “peptide microarray binding signal” value ([1]; peptide modifications: H3R8me2a H3K9me3, binder concentration: 500 nM)?
Answer: 0.905 ± 0.038

Question: What about the “peptide microarray binding signal” value ([2]; peptide modifications: H3R8me2a H3K9me3, binder concentration: 10 nM) of the same binder?
Answer: 0.126 ± 0.042

Question: And the “peptide microarray binding signal” value ([2]; peptide modifications: H3R8me2a H3K9me3, binder concentration: 100 nM)?
Answer: 0.201 ± 0.059

Question: And the “peptide microarray binding signal” value [3, 5]?
Answer: 0.0701 ± 0.02

Question: What about the “peptide microarray binding signal” value [3, 6] of the same binder?
Answer: 0.0416 ± 0.019

Question: What about the “peptide microarray binding signal” value [4, 5] of the same binder?
Answer: 0.458 ± 0.13

Question: And the “peptide microarray binding signal” value [4, 6]?
Answer: 0.309 ± 0.082

Question: ARTKQTARKSTGG [H3 1-13 A R T K Q T A Rme2a K S T G G] was tested. Which “peptide microarray binding signal” value ([1]; peptide modifications: H3R8me2a, binder concentration: 50 nM) did it give?
Answer: 0.00959 ± 0.00045

Question: What about the “peptide microarray binding signal” value ([1]; peptide modifications: H3R8me2a, binder concentration: 500 nM) of the same binder?
Answer: 0.0248 ± 0.0019

Question: And the “peptide microarray binding signal” value ([2]; peptide modifications: H3R8me2a, binder concentration: 10 nM)?
Answer: 0.00812 ± 0.00091

Question: What about the “peptide microarray binding signal” value ([2]; peptide modifications: H3R8me2a, binder concentration: 100 nM) of the same binder?
Answer: 0.0181 ± 0.0056

Question: What about the “peptide microarray binding signal” value [3, 7] of the same binder?
Answer: 0.00191 ± 0.00018

Question: And the “peptide microarray binding signal” value [3, 8]?
Answer: 0.000799 ± 2.2e-05

Question: What about the “peptide microarray binding signal” value [4, 7] of the same binder?
Answer: 0.000951 ± 7e-05

Question: What about the “peptide microarray binding signal” value [4, 8] of the same binder?
Answer: 0.000634 ± 1.2e-05

Question: How did the “peptide microarray binding signal” value ([1]; peptide modifications: H3R8me2s H3K9ac, binder concentration: 500 nM) turn out when ARTKQTARKSTGG [H3 1-13 A R T K Q T A Rme2s Kac S T G G] was run?
Answer: 0.0059 ± 0.0002

Question: And the “peptide microarray binding signal” value ([2]; peptide modifications: H3R8me2s H3K9ac, binder concentration: 100 nM)?
Answer: 0.00574 ± 0.00031

Question: And the “peptide microarray binding signal” value [3, 9]?
Answer: 0.00142 ± 6.5e-05

Question: And the “peptide microarray binding signal” value [4, 9]?
Answer: 0.00243 ± 0.00046

Question: Which results are given for ARTKQTARKSTGG [H3 1-13 A R T K Q T A Rme2s Kme S T G G]?
Answer: peptide microarray binding signal ([1]; peptide modifications: H3R8me2s H3K9me1, binder concentration: 50 nM): 0.0145 ± 0.00064; peptide microarray binding signal ([1]; peptide modifications: H3R8me2s H3K9me1, binder concentration: 500 nM): 0.0339 ± 0.0019; peptide microarray binding signal ([2]; peptide modifications: H3R8me2s H3K9me1, binder concentration: 10 nM): 0.0365 ± 0.0046; peptide microarray binding signal ([2]; peptide modifications: H3R8me2s H3K9me1, binder concentration: 100 nM): 0.0547 ± 0.007; peptide microarray binding signal [3, 10]: 0.0103 ± 0.0015; peptide microarray binding signal [3, 11]: 0.0069 ± 0.0003; peptide microarray binding signal [4, 10]: 0.00578 ± 0.0013; peptide microarray binding signal [4, 11]: 0.00588 ± 0.00043

Question: ARTKQTARKSTGG [H3 1-13 A R T K Q T A Rme2s Kme2 S T G G] was tested. Which “peptide microarray binding signal” value ([1]; peptide modifications: H3R8me2s H3K9me2, binder concentration: 50 nM) did it give?
Answer: 0.0108 ± 0.00034

Question: What about the “peptide microarray binding signal” value ([1]; peptide modifications: H3R8me2s H3K9me2, binder concentration: 500 nM) of the same binder?
Answer: 0.0202 ± 0.00096

Question: What about the “peptide microarray binding signal” value ([2]; peptide modifications: H3R8me2s H3K9me2, binder concentration: 10 nM) of the same binder?
Answer: 0.0292 ± 0.0027

Question: And the “peptide microarray binding signal” value ([2]; peptide modifications: H3R8me2s H3K9me2, binder concentration: 100 nM)?
Answer: 0.049 ± 0.0084

Question: What about the “peptide microarray binding signal” value [3, 12] of the same binder?
Answer: 0.00447 ± 0.00012

Question: What about the “peptide microarray binding signal” value [3, 13] of the same binder?
Answer: 0.00451 ± 0.00027

Question: What about the “peptide microarray binding signal” value [4, 12] of the same binder?
Answer: 0.00805 ± 0.0035

Question: And the “peptide microarray binding signal” value [4, 13]?
Answer: 0.0049 ± 0.00019

Question: Which “peptide microarray binding signal” value ([1]; peptide modifications: H3R8me2s H3K9me3, binder concentration: 50 nM) does the source give for ARTKQTARKSTGG [H3 1-13 A R T K Q T A Rme2s Kme3 S T G G] here?
Answer: 0.0211 ± 0.0011

Question: What about the “peptide microarray binding signal” value ([1]; peptide modifications: H3R8me2s H3K9me3, binder concentration: 500 nM) of the same binder?
Answer: 0.0455 ± 0.0027

Question: And the “peptide microarray binding signal” value ([2]; peptide modifications: H3R8me2s H3K9me3, binder concentration: 10 nM)?
Answer: 0.0394 ± 0.0041

Question: What about the “peptide microarray binding signal” value ([2]; peptide modifications: H3R8me2s H3K9me3, binder concentration: 100 nM) of the same binder?
Answer: 0.0568 ± 0.0048

Question: What about the “peptide microarray binding signal” value [3, 14] of the same binder?
Answer: 0.0739 ± 0.0089

Question: And the “peptide microarray binding signal” value [3, 15]?
Answer: 0.0587 ± 0.011

Question: What about the “peptide microarray binding signal” value [4, 14] of the same binder?
Answer: 0.468 ± 0.023

Question: What about the “peptide microarray binding signal” value [4, 15] of the same binder?
Answer: 0.396 ± 0.02

Question: Which “peptide microarray binding signal” value ([1]; peptide modifications: H3R8me2s, binder concentration: 50 nM) does the source give for ARTKQTARKSTGG [H3 1-13 A R T K Q T A Rme2s K S T G G] here?
Answer: 0.007899 ± 6.4e-05

Question: And the “peptide microarray binding signal” value ([1]; peptide modifications: H3R8me2s, binder concentration: 500 nM)?
Answer: 0.0258 ± 0.00046

Question: What about the “peptide microarray binding signal” value ([2]; peptide modifications: H3R8me2s, binder concentration: 10 nM) of the same binder?
Answer: 0.0129 ± 0.00049

Question: What about the “peptide microarray binding signal” value ([2]; peptide modifications: H3R8me2s, binder concentration: 100 nM) of the same binder?
Answer: 0.0364 ± 0.027

Question: What about the “peptide microarray binding signal” value [3, 16] of the same binder?
Answer: 0.00759 ± 0.0043

Question: And the “peptide microarray binding signal” value [3, 17]?
Answer: 0.00302 ± 0.00087

Question: And the “peptide microarray binding signal” value [4, 16]?
Answer: 0.0037 ± 0.00057

Question: What about the “peptide microarray binding signal” value [4, 17] of the same binder?
Answer: 0.00254 ± 0.00038

Question: ARTKQTARKSTGG [H3 1-13 A R T K Q T A R K Sph T G G] was tested. Which “peptide microarray binding signal” value ([1]; peptide modifications: H3S10ph, binder concentration: 50 nM) did it give?
Answer: 0.00508 ± 8.1e-05

Question: And the “peptide microarray binding signal” value ([1]; peptide modifications: H3S10ph, binder concentration: 500 nM)?
Answer: 0.013 ± 0.00036

Question: What about the “peptide microarray binding signal” value ([2]; peptide modifications: H3S10ph, binder concentration: 10 nM) of the same binder?
Answer: 0.00233 ± 2.7e-05

Question: What about the “peptide microarray binding signal” value ([2]; peptide modifications: H3S10ph, binder concentration: 100 nM) of the same binder?
Answer: 0.0243 ± 0.00098

Question: What about the “peptide microarray binding signal” value [3, 18] of the same binder?
Answer: 0.000321 ± 3.3e-06

Question: And the “peptide microarray binding signal” value [3, 19]?
Answer: 0.000514 ± 5.5e-06

Question: What about the “peptide microarray binding signal” value [4, 18] of the same binder?
Answer: 0.000362 ± 1.3e-05

Question: What about the “peptide microarray binding signal” value [4, 19] of the same binder?
Answer: 0.000288

Question: Which results are given for ARTKQTARKSTGG [H3 1-13 A R Tph Kac Q T A R K S T G G]?
Answer: peptide microarray binding signal ([1]; peptide modifications: H3T3ph H3K4ac, binder concentration: 50 nM): 0.00699 ± 0.00027; peptide microarray binding signal ([1]; peptide modifications: H3T3ph H3K4ac, binder concentration: 500 nM): 0.0189 ± 0.0052; peptide microarray binding signal ([2]; peptide modifications: H3T3ph H3K4ac, binder concentration: 10 nM): 0.01 ± 0.0027; peptide microarray binding signal ([2]; peptide modifications: H3T3ph H3K4ac, binder concentration: 100 nM): 0.024 ± 0.0049; peptide microarray binding signal [3, 20]: 0.00177 ± 0.0002; peptide microarray binding signal [3, 21]: 0.00325 ± 0.0004; peptide microarray binding signal [4, 20]: 0.00104 ± 0.00017; peptide microarray binding signal [4, 21]: 0.00156 ± 0.00017

Question: Which results are given for ARTKQTARKSTGG [H3 1-13 A R Tph Kme Q T A R K S T G G]?
Answer: peptide microarray binding signal ([1]; peptide modifications: H3T3ph H3K4me1, binder concentration: 50 nM): 0.00492 ± 0.00024; peptide microarray binding signal ([1]; peptide modifications: H3T3ph H3K4me1, binder concentration: 500 nM): 0.0238 ± 0.013; peptide microarray binding signal ([2]; peptide modifications: H3T3ph H3K4me1, binder concentration: 10 nM): 0.00376 ± 0.00014; peptide microarray binding signal ([2]; peptide modifications: H3T3ph H3K4me1, binder concentration: 100 nM): 0.021 ± 0.002; peptide microarray binding signal [3, 22]: 0.021 ± 0.0064; peptide microarray binding signal [3, 23]: 0.00765 ± 0.0012; peptide microarray binding signal [4, 22]: 0.00298 ± 0.00034; peptide microarray binding signal [4, 23]: 0.0015 ± 5.1e-05
